# Measurements taken from ChEMBL document CHEMBL4296182, “CO-ADD screening of NIH NCI Diversity Set V”.
# For part of these data: Entries with a potency or affinity are not part of this list.
# What was measured:
# [1] = tested on: Staphylococcus aureus; experiment: Antibacterial activity against Staphylococcus aureus MRSA ATCC 43300 (CO-ADD:GP_020); MIC in CAMBH media using NBS plates, by Resazurin F(560/590); assay type: functional; settings: Concentration 20 uM, ASSAY_TEST Inhibition of Bacterial Growth, detection method Resazurin, Fluorescence (ex560/em590), MEDIA CAMHB, plate type 384well, CORNING #3640, time 18 hr
# [2] = tested on: Acinetobacter baumannii; experiment: Antibacterial activity against Acinetobacter baumannii ATCC 19606 (CO-ADD:GN_034); MIC in CAMBH media using NBS plates, by Resazurin F(560/590); assay type: functional; settings: Concentration 20 uM, ASSAY_TEST Inhibition of Bacterial Growth, detection method Resazurin, Fluorescence (ex560/em590), MEDIA CAMHB, plate type 384well, CORNING #3640, time 18 hr
# [3] = tested on: Escherichia coli; experiment: Antibacterial activity against Escherichia coli ATCC 25922 (CO-ADD:GN_001); MIC in CAMBH media using NBS plates, by Resazurin F(560/590); assay type: functional; settings: Concentration 20 uM, ASSAY_TEST Inhibition of Bacterial Growth, detection method Resazurin, Fluorescence (ex560/em590), MEDIA CAMHB, plate type 384well, CORNING #3640, time 18 hr
# [4] = tested on: Klebsiella pneumoniae; settings: Concentration 20 uM; ASSAY_TEST Inhibition of Bacterial Growth; detection method Absorption (OD600); MEDIA CAMHB; plate type 384well; NBS; CORNING #3640; time 18 hr
# [5] = tested on: Candida albicans; settings: 20 µM
# [6] = tested on: Cryptococcus neoformans; settings: Concentration 20 uM; ASSAY_TEST Inhibition of Fungal Growth; detection method Resazurin; Absorption (OD600-OD570); plate type 384well; NBS; CORNING #3640
smiles,measurement,setting,value
CC1(C)N=C(N)N=C(N)N1c1ccc(OCCCOc2ccccc2)c(Cl)c1.CCS(=O)(=O)O,Inhibition,[1],10.6%
same,Inhibition,[2],-13.57%
same,Inhibition,[3],15.29%
same,Inhibition,[4],12.4%
same,Inhibition,[5],-0.44%
same,Inhibition,[6],-3.49%
Cc1cc(C)c(C#N)c(Sc2nc(C)c([N+](=O)[O-])c(C)c2C#N)n1,Inhibition,[1],33.8%
same,Inhibition,[2],4.2%
same,Inhibition,[3],1.58%
same,Inhibition,[4],21.76%
same,Inhibition,[5],8.27%
same,Inhibition,[6],2.92%
CN(C)c1ccc(C(c2ccc(N(C)C)cc2)c2ccc([N+](=O)[O-])cc2)cc1,Inhibition,[1],15.85%
same,Inhibition,[2],11.72%
same,Inhibition,[3],-1.1%
same,Inhibition,[4],17.42%
same,Inhibition,[5],2.89%
same,Inhibition,[6],-7.55%
CCOc1cc2c(Cl)ncnc2c(OCC)c1OCC,Inhibition,[1],4.34%
same,Inhibition,[2],-8.17%
same,Inhibition,[3],3.68%
same,Inhibition,[4],0.85%
same,Inhibition,[5],2.82%
same,Inhibition,[6],-6.05%
COc1cc2c(cc1OC)C(=O)Cc1ccc3c(c1CN(C)CC2)OCO3,Inhibition,[1],7.05%
same,Inhibition,[2],12.34%
same,Inhibition,[3],18.89%
same,Inhibition,[4],9.37%
same,Inhibition,[5],-0.52%
same,Inhibition,[6],-7.07%
Cc1ccc(Cl)cc1NC(=O)N(C)CCO,Inhibition,[1],-6.32%
same,Inhibition,[2],12.85%
same,Inhibition,[3],-9.79%
same,Inhibition,[4],13.54%
same,Inhibition,[5],6.98%
same,Inhibition,[6],-5.5%
Cn1c(=O)c2nc(CNc3ccc(C(=O)O)cc3)[nH]c2n(C)c1=O,Inhibition,[1],-13.67%
same,Inhibition,[2],2.67%
same,Inhibition,[3],-18.91%
same,Inhibition,[4],4.5%
same,Inhibition,[5],2.41%
same,Inhibition,[6],17.72%
O=C(Cn1nnc(N2CCCCC2)n1)N/N=C/c1ccccc1O,Inhibition,[1],17.81%
same,Inhibition,[2],3.41%
same,Inhibition,[3],7.77%
same,Inhibition,[4],2.1%
same,Inhibition,[5],-0.19%
same,Inhibition,[6],-9.12%
Cn1c(=O)c2c(nc(Cc3ccc(N)cc3)n2C)n(C)c1=O,Inhibition,[1],12.3%
same,Inhibition,[2],8.51%
same,Inhibition,[3],1.69%
same,Inhibition,[4],16.58%
same,Inhibition,[5],-1.67%
same,Inhibition,[6],-5.25%
Cc1cc(O)c2c(O)[nH]nc2n1,Inhibition,[1],14.32%
same,Inhibition,[2],-13.07%
same,Inhibition,[3],7.82%
same,Inhibition,[4],1.49%
same,Inhibition,[5],-3.37%
same,Inhibition,[6],-5%
O=C1CCC(NC(=O)c2ccccc2)C(=O)N1 (stereo not given),Inhibition,[1],13.55%
same,Inhibition,[2],6.82%
same,Inhibition,[3],7.42%
same,Inhibition,[4],5.68%
same,Inhibition,[5],1.37%
same,Inhibition,[6],-6.13%
CC1(C)SC(C)(C)N(C=O)C1C(=O)O (stereo not given),Inhibition,[1],-0.19%
same,Inhibition,[2],-4.51%
same,Inhibition,[3],4.94%
same,Inhibition,[4],4.48%
same,Inhibition,[5],1.14%
same,Inhibition,[6],-3.91%
CC(C)N(Cc1ccccc1)S(=O)(=O)c1nc(C(C)(C)C)n[nH]1,Inhibition,[1],14.24%
same,Inhibition,[2],7.66%
same,Inhibition,[3],0.73%
same,Inhibition,[4],17.58%
same,Inhibition,[5],0.76%
same,Inhibition,[6],-4.79%
Cc1cc(NC(=O)OC(C)C)ccc1-c1ccc(NC(=O)OC(C)C)cc1C,Inhibition,[1],6.05%
same,Inhibition,[2],1.04%
same,Inhibition,[3],-21.51%
same,Inhibition,[4],2.57%
same,Inhibition,[5],2.22%
same,Inhibition,[6],33.06%
Cc1c(C#N)c2n(c1C)CCCC(=O)N2,Inhibition,[1],39.05%
same,Inhibition,[2],3.89%
same,Inhibition,[3],19.57%
same,Inhibition,[4],7.55%
same,Inhibition,[5],10.6%
same,Inhibition,[6],5.76%
CC(C)(C)CC(C)(C)n1nnnc1N,Inhibition,[1],12.74%
same,Inhibition,[2],-17.3%
same,Inhibition,[3],15.8%
same,Inhibition,[4],12.31%
same,Inhibition,[5],0.83%
same,Inhibition,[6],-5.24%
COC(=NC(C)C)NC(C)C,Inhibition,[1],0.33%
same,Inhibition,[2],-8.49%
same,Inhibition,[3],15.21%
same,Inhibition,[4],8%
same,Inhibition,[5],1.22%
same,Inhibition,[6],-13.2%
COc1ccc2nc3cc(Cl)ccc3c(Nc3cc(C(C)C)c(O)cc3C)c2c1,Inhibition,[1],18.28%
same,Inhibition,[2],-16.67%
same,Inhibition,[3],18.01%
same,Inhibition,[4],9.53%
same,Inhibition,[5],-0.84%
same,Inhibition,[6],-12.42%
S=C(Nc1ccccc1)c1ccccn1,Inhibition,[1],3.41%
same,Inhibition,[2],-5.82%
same,Inhibition,[3],1.02%
same,Inhibition,[4],19.37%
same,Inhibition,[5],25.9%
same,Inhibition,[6],-3.26%
O=C(O)C1=NN(c2cc(Cl)c(S(=O)(=O)O)cc2Cl)C(=O)C1,Inhibition,[1],10.8%
same,Inhibition,[2],12.97%
same,Inhibition,[3],19.15%
same,Inhibition,[4],14.41%
same,Inhibition,[5],2.3%
same,Inhibition,[6],-14.45%
CN1CCC(=C2c3ccccc3C(O)c3ccccc32)CC1 (stereo not given),Inhibition,[1],1.61%
same,Inhibition,[2],-19.91%
same,Inhibition,[3],15.16%
same,Inhibition,[4],2.29%
same,Inhibition,[5],0.03%
same,Inhibition,[6],-16.59%
CCOC(=O)c1cnn2c(SC)ncnc12,Inhibition,[1],10.61%
same,Inhibition,[2],5.37%
same,Inhibition,[3],-2.6%
same,Inhibition,[4],12.61%
same,Inhibition,[5],5.51%
same,Inhibition,[6],-8.81%
COc1ccc(/C=C2/CCOC2=O)cc1,Inhibition,[1],-2.28%
same,Inhibition,[2],-9.37%
same,Inhibition,[3],12.04%
same,Inhibition,[4],6.07%
same,Inhibition,[5],3.59%
same,Inhibition,[6],-15.8%
Nc1ccc(C(=O)C(=O)c2ccc(N)cc2)cc1,Inhibition,[1],-28.54%
same,Inhibition,[2],-4.51%
same,Inhibition,[3],-16.8%
same,Inhibition,[4],1.88%
same,Inhibition,[5],2.62%
same,Inhibition,[6],25.61%
CCOC(=O)c1c(O)cc(C)nc1O,Inhibition,[1],3.86%
same,Inhibition,[2],-15.92%
same,Inhibition,[3],14.23%
same,Inhibition,[4],12.49%
same,Inhibition,[5],3.14%
same,Inhibition,[6],13.8%
Cn1c(=O)c2nc(CCCc3ccc([N+](=O)[O-])cc3)[nH]c2n(C)c1=O,Inhibition,[1],7.08%
same,Inhibition,[2],-13.97%
same,Inhibition,[3],3.35%
same,Inhibition,[4],12.88%
same,Inhibition,[5],0.38%
same,Inhibition,[6],-9.63%
C1=CC2(C=C1)OC21CCC2(C=CC3(C2)OC3C2CCCCC2)CC1 (stereo not given),Inhibition,[1],-4.93%
same,Inhibition,[2],2.41%
same,Inhibition,[3],4.97%
same,Inhibition,[4],-0.69%
same,Inhibition,[5],1.23%
same,Inhibition,[6],-15.19%
COc1c(/C=N/NC(N)=O)c(OC)c(OC)c2c1CCO2,Inhibition,[1],5.41%
same,Inhibition,[2],0.63%
same,Inhibition,[3],-9.64%
same,Inhibition,[4],15.41%
same,Inhibition,[5],4.39%
same,Inhibition,[6],14.65%
Cc1c(O)ccc2c(O)c(NC(=O)c3ccc4c(c3)CCC(C)(C)O4)c(=O)oc12 [CYCLONOVOBIOCIC ACID],Inhibition,[1],10.86%
same,Inhibition,[2],10.56%
same,Inhibition,[3],-1.41%
same,Inhibition,[4],4.57%
same,Inhibition,[5],4.26%
same,Inhibition,[6],-3.84%
O=C(Nc1cccc([N+](=O)[O-])c1)c1ccc2ccccc2c1O,Inhibition,[1],0.95%
same,Inhibition,[2],-11.75%
same,Inhibition,[3],6.76%
same,Inhibition,[4],12.38%
same,Inhibition,[5],3.5%
same,Inhibition,[6],4.47%
O=S1(=O)CCN(Cc2ccccn2)CC1,Inhibition,[1],22.86%
same,Inhibition,[2],16.69%
same,Inhibition,[3],26.77%
same,Inhibition,[4],2.99%
same,Inhibition,[5],2.84%
same,Inhibition,[6],12.19%
Cc1cccc(C)c1NC(=O)NCc1ccco1,Inhibition,[1],-11.45%
same,Inhibition,[2],7.13%
same,Inhibition,[3],6.33%
same,Inhibition,[4],8.14%
same,Inhibition,[5],2.89%
same,Inhibition,[6],-10.4%
Cc1cc(S)nc(S)n1,Inhibition,[1],19.64%
same,Inhibition,[2],-5.84%
same,Inhibition,[3],8.34%
same,Inhibition,[4],8.54%
same,Inhibition,[5],-0.64%
same,Inhibition,[6],-0.35%
CC(=O)Oc1ccc(OC(C)=O)c2c1CC(C)=C(C)C2,Inhibition,[1],4.66%
same,Inhibition,[2],-3.24%
same,Inhibition,[3],12.77%
same,Inhibition,[4],4.69%
same,Inhibition,[5],1.46%
same,Inhibition,[6],-18.35%
O=C(Nc1cccc2ccccc12)c1ccccc1,Inhibition,[1],1.57%
same,Inhibition,[2],-13.68%
same,Inhibition,[3],5.05%
same,Inhibition,[4],-4.37%
same,Inhibition,[5],0.1%
same,Inhibition,[6],-4.91%
Cc1ccc(-c2cc(C(=O)O)c3ccccc3n2)c(C)c1,Inhibition,[1],11.92%
same,Inhibition,[2],8.6%
same,Inhibition,[3],-3.13%
same,Inhibition,[4],18.95%
same,Inhibition,[5],8.35%
same,Inhibition,[6],-6%
COc1ccccc1N=NNc1ccccc1OC,Inhibition,[1],15.47%
same,Inhibition,[2],-0.02%
same,Inhibition,[3],3.88%
same,Inhibition,[4],9.87%
same,Inhibition,[5],2.77%
same,Inhibition,[6],-8.49%
CSc1ccc(NC(=O)Nc2cc(C)ccn2)cc1,Inhibition,[1],4.66%
same,Inhibition,[2],-16.85%
same,Inhibition,[3],9.5%
same,Inhibition,[4],13.34%
same,Inhibition,[5],0.13%
same,Inhibition,[6],-8.58%
CC(OC(=O)Nc1cccc(Cl)c1)C(=O)O (stereo not given),Inhibition,[1],8.5%
same,Inhibition,[2],9.43%
same,Inhibition,[3],16.3%
same,Inhibition,[4],7.75%
same,Inhibition,[5],-1.51%
same,Inhibition,[6],-11.24%
Cc1ccc(/N=N\c2c(O)ccc3[nH]nnc23)cc1,Inhibition,[1],-9.42%
same,Inhibition,[2],-9.08%
same,Inhibition,[3],4.02%
same,Inhibition,[4],11.98%
same,Inhibition,[5],13.2%
same,Inhibition,[6],-12.82%
Oc1ccc(Cl)nn1,Inhibition,[1],1.52%
same,Inhibition,[2],-4.23%
same,Inhibition,[3],4.23%
same,Inhibition,[4],8.48%
same,Inhibition,[5],0.96%
same,Inhibition,[6],1.34%
Cc1cc(=O)[nH]/c(=N/N=C2/CCCCC2C)[nH]1 (stereo not given),Inhibition,[1],22.54%
same,Inhibition,[2],-10.76%
same,Inhibition,[3],10%
same,Inhibition,[4],5.45%
same,Inhibition,[5],-3.38%
same,Inhibition,[6],-9.25%
CSc1c(N(C)C)c(=O)c1=S,Inhibition,[1],-5.31%
same,Inhibition,[2],-13.14%
same,Inhibition,[3],11.42%
same,Inhibition,[4],6.17%
same,Inhibition,[5],1.7%
same,Inhibition,[6],-16.36%
C=CCN1CCN(c2ccncc2S(=O)(=O)N2CCN(C)CC2)CC1,Inhibition,[1],11.93%
same,Inhibition,[2],5.76%
same,Inhibition,[3],5.47%
same,Inhibition,[4],7.93%
same,Inhibition,[5],-0.33%
same,Inhibition,[6],-11.5%
CCn1c2ccccc2nc2cc3c(cc21)c(Cl)c(=O)c1ccccc13,Inhibition,[1],25.73%
same,Inhibition,[2],12.51%
same,Inhibition,[3],3.84%
same,Inhibition,[4],12.19%
same,Inhibition,[5],-1.37%
same,Inhibition,[6],-5.64%
